From PubChem BioAssay (NCATS)
Inconclusive results are not listed. Calls of active or inactive are those of the source. Unless noted, the call rests on the fitted dose curve.

System: not listed separately
Assay: qHTS for Inhibitors of Plasmodium falciparum (CP250) proliferation (AID 504320; active means well fitted inhibition curve with a large enough effect;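 further: plate controls were DMSO vehicle for no effect and 0.29 µM artemisinin control for full effect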)
Details: P. falciparum CP250 in erythrocytes, SYBR Green DNA, 72 h; series mostly up to 6.7 µM; activity change, negative = inhibition: at the top concentration
Procedure, shortened: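 Erythrocytes infected with P. falciparum line (0.3% parasitemia, 2.5% hematocrit final) incubated with compounds 72 h at 37 °C, 5% CO2; SYBR Green lysis buffer added, fluorescence read next day. Normalized to 0.29 uM artemisinin and DMSO.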

Activity change, negative = inhibition, inactive:
CCC(C)CN1C(=O)NC(c2ccccc2)C(C(=O)OC)=C1C (centres undefined) 0.592%
COC(=O)NC(c1ccccc1)c1c[nH]c2ccc(OC)cc12 (centres undefined) 9.61%
O=C1Nc2cccc(Br)c2[C@@]12O[C@H](COc1ccccc1)CC1=CCCC12 (some centres undefined) 2.98%
CC12C=C(C=CCCc3ccco3)C(C)(C1)C(CCc1ccco1)CC2=O (centres undefined) 5.88%
CC1(OC(=O)c2ccco2)C(=O)C=C2C=C(c3ccsc3)OC=C2C1=O (centres undefined) -3.11%
C=C(C#Cc1ccc(OC)cc1)CCN1C=C(C(=O)OCC)C(c2ccccc2)NC1=O (centres undefined) 4.54%
COc1ccc([C@]23Cc4ccccc4[C@H](O2)C2=C(O3)C(=O)c3ccccc3C2=O)cc1 -13.8%
COc1ccc(COC(=O)NN=C2C[C@@H](O)[C@@H](O)[C@@H]3[C@H]4C(=O)N([C@@H](C)c5ccccc5)C(=O)[C@@H]4CC[C@H]23)cc1 -0.154%
COC(=O)C1=C(C)N(CCC(C)O)C(=O)N(C(C)=O)C1c1ccccc1 (centres undefined) -8.05%
COc1ccc(NC2=CC(c3ccccc3)N(c3ccc(OC)cc3)C2=O)cc1 (centres undefined) 7.08%
COCCN1C(=O)C2=C(C1=O)C1N(C)c3ccccc3[C@@]13C[C@@H](CO)N(S(=O)(=O)c1ccc(OC)cc1)C3=N2 (some centres undefined) -3.97%
CCN1C(=O)[C@@H]2[C@H]3[C@H](O)[C@H](O)CC(=NO[C@H](C)c4cn([C@@H]5COC[C@@H]5O)nn4)[C@@H]3CC[C@H]2C1=O 2.65%
CCN1C(=O)NC(c2ccco2)C(C(C)=O)=C1C (centres undefined) -0.464%
CCOC(=O)CCN1C(=O)[C@@H]2[C@H]3[C@H](O)[C@H](O)CC(=NNC(=O)OCc4ccccc4)[C@H]3CC[C@H]2C1=O -2.35%

Potency, inactive:
CC(=O)C1=C(C)N(Cc2ccccc2)C(=O)NC1c1ccc(Br)cc1 (centres undefined)

Target: Atrial natriuretic peptide receptor 1 (Homo sapiens) (UniProt P16066)
Sequence (P16066 whole entry, looked up): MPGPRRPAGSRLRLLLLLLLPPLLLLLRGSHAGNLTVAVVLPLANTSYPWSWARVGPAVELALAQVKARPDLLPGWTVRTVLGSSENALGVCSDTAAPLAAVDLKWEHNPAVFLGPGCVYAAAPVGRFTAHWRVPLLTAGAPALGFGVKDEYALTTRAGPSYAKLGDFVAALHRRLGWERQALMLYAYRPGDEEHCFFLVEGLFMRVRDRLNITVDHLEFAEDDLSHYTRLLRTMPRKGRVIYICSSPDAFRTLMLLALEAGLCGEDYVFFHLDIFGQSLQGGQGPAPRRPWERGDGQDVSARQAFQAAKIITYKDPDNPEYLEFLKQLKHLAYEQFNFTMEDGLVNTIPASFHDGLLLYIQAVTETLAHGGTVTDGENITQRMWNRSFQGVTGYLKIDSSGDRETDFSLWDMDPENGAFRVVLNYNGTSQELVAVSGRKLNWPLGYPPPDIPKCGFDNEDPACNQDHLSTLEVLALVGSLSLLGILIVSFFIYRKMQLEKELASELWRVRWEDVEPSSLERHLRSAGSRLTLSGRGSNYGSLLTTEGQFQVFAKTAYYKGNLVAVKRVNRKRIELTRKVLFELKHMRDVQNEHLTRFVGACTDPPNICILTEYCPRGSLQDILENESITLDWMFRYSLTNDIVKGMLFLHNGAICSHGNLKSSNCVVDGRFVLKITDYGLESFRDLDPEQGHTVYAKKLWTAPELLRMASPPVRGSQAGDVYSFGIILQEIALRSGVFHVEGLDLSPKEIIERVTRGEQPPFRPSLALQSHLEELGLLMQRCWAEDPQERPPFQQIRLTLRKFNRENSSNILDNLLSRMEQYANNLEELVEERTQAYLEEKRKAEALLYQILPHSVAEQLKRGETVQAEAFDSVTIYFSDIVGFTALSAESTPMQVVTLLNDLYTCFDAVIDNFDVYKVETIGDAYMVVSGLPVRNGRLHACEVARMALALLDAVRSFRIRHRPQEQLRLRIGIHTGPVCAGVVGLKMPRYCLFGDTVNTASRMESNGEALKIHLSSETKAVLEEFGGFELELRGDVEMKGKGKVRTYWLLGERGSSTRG
Assay: Natriuretic polypeptide receptor (hNpr1) antagonism - Pilot CMLD screen (AID 1347052);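 further: HEK293 cells with hNpr1 stimulated by hNppA peptide at 0.1 nM; cGMP level read as GloSensor luciferase luminescence after agonist stimulation; on the % scale 0 is the no-effect control and ±100 the full control effect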
Details: HEK293 hNpr1 GloSensor cGMP luminescence, ANP-stimulated; series mostly up to 9.22 µM; activity change, negative = inhibition: at the top concentration

Activity change, negative = inhibition, inactive:
C=CC[C@@H]1C=C[C@@H](Oc2ccc(OC)cc2)[C@H](CO)O1 -1.66%
CCC(C)CN1C(=O)NC(c2ccccc2)C(C(=O)OC)=C1C (centres undefined) 3.73%
CC12C=C(C=Cc3ccc(F)cc3)C(C)(C1)C(c1ccc(F)cc1)CC2=O (centres undefined) 9.67%
COC(=O)NC(c1ccccc1)c1c[nH]c2ccc(OC)cc12 (centres undefined) 7.78%
CCc1cc2c(nc1CC)CCN(CCC(C)=NO[C@@H](C)CN1CCCc3nc(C)c(C)cc31)C2 8.17%
COC(=O)N[C@@H](C=Cc1ccccc1)C(C(=O)OC)=C(C)NCc1ccccc1 -8.35%
O=C1Nc2cccc(Br)c2[C@@]12O[C@H](COc1ccccc1)CC1=CCCC12 (some centres undefined) 2.7%
COC(=O)C1=C(C(=O)OC)[C@@H]2N(C)c3ccc(OC)cc3[C@@]23C[C@@H](C(=O)OC)N(C(=O)NC(C)(C)C)C3=N1 1.9%
CC12C=C(C=CCCc3ccco3)C(C)(C1)C(CCc1ccco1)CC2=O (centres undefined) 4.54%
CC1(OC(=O)c2ccco2)C(=O)C=C2C=C(c3ccsc3)OC=C2C1=O (centres undefined) 0.103%
CCCNC(=O)OC[C@H]1O[C@H](CCON=C(C)CCN2CCCc3nc(C)c(C)cc32)C=C[C@H]1Oc1ccc(OC)cc1 0.733%
COC(=O)[C@H]1O[C@@H](c2cc(OC)c(C)c(OC)c2OCc2ccccc2)[C@H](C)[C@@H]2O[C@]12C -1.49%
C=C(C#Cc1ccc(OC)cc1)CCN1C=C(C(=O)OCC)C(c2ccccc2)NC1=O (centres undefined) -0.51%
COc1ccc2c3c(c(=O)oc2c1)[C@H]1O[C@](c2ccsc2)(Cc2ccccc21)O3 -2.97%
COc1ccc([C@]23Cc4ccccc4[C@H](O2)C2=C(O3)C(=O)c3ccccc3C2=O)cc1 -3.18%
CC(C)=CCN1C(=O)[C@]2(O[C@H](C)CC3=CCCC32)c2c(Br)cccc21 (some centres undefined) 9.24%
COc1ccc(COC(=O)NN=C2C[C@@H](O)[C@@H](O)[C@@H]3[C@H]4C(=O)N([C@@H](C)c5ccccc5)C(=O)[C@@H]4CC[C@H]23)cc1 -2.11%
N#CCCCSc1nnnn1-c1cc(C(F)(F)F)cc(C(F)(F)F)c1 -0.496%
COC(=O)C1=C(C)N(CCC(C)O)C(=O)N(C(C)=O)C1c1ccccc1 (centres undefined) 13.3%
CCN1C(=NCCCOC(C)C)N[C@@H](CCc2ccccc2)[C@H](C(=O)NCCCOC(C)C)[C@H]1C -0.228%
Cc1ccccc1Nc1oc(-c2ccccc2)nc1-c1ccccc1 -19.5%
COc1ccc(NC2=CC(c3ccccc3)N(c3ccc(OC)cc3)C2=O)cc1 (centres undefined) 2.5%
C=CCN=C1NC(c2cccc(F)c2)C(C(=O)OC)=C(C)N1Cc1ccccc1 (centres undefined) 0.513%
CCCNC(=O)OC[C@H]1O[C@H](CCON=C(C)CCC(=O)OC[C@H]2O[C@H](C#Cc3ccccc3)C=C[C@H]2Oc2ccc(C)cc2)C=C[C@H]1Oc1ccc(OC)cc1 -3.26%
